The source of these data is PubChem BioAssay (NCI).

The structures appear in SMILES notation. “And” between values parts separate entries of the source, which are not always exact repeats. Identical values can stand only once. This is part of a sample that, as a whole, favours compounds with a hit. Of some 83,000 tested, about 20% had one in any assay.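 96-well plates, one dose, 48 hours. Percent growth reported; active if below 10.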 The source made the active and inactive calls.

Some test systems named below: HCT-15 colon; HT29 colon; SNB-75 CNS; SNB-19 CNS; U251 CNS; PC-3 prostate; SK-MEL-5 melanoma; UACC-62 melanoma; SK-MEL-28 melanoma; LOX IMVI melanoma.
Holding throughout (assay): NCI-60 one-dose screen, 48 h (100 = growth as untreated, 0 = no growth, -100 = all killed)
Holding throughout (conditions): 10 µM unless noted

`CC[CH2][Sn]([Cl])([Cl])[CH2]CC.Oc1ccccc1C=NCCN=Cc1ccccc1O`: the growth is 59.8% (inactive) and 60.4% (inactive) in the assay on HCT-15 colon; 79.1% (inactive) and 58.3% (inactive) in the assay with HT29 colon; 50.7% (inactive) in the assay on SNB-75 CNS; 79.2% (inactive) and 67.5% (inactive) in the assay with SNB-19 CNS; 26% (inactive) and -21.6% (active) in the assay with U251 CNS; 84.9% (inactive) and 70.9% (inactive) with PC-3 prostate. In addition, the growth with SK-MEL-5 melanoma was 60.1% (inactive) and 50% (inactive); in the assay with UACC-62 melanoma, 39.8% (inactive) and 32.3% (inactive); with SK-MEL-28 melanoma, 48.3% (inactive) and 45.7% (inactive).
`CCOP(=O)(OCC)C(=O)N(CC)CC`: the growth in the assay with HCT-15 colon is 98.4% (inactive); in the assay with HT29 colon it was 114% (inactive); in the assay on SNB-75 CNS, 102% (inactive); in the assay with SNB-19 CNS, 103% (inactive); in the assay with U251 CNS it was 95% (inactive); with PC-3 prostate, 96.5% (inactive). In addition, the growth is 94.4% (inactive) in the assay on SK-MEL-5 melanoma, 107% (inactive) with UACC-62 melanoma and 115% (inactive) with SK-MEL-28 melanoma.
With `C[C@@]12CCCc3coc(c31)C(=O)c1cc3c(cc12)C(=O)C1=C(NCCS1(=O)=O)C3=O`, the growth in the assay on HCT-15 colon was 8.66% (active); with HT29 colon, -4.92% (active); in the assay on SNB-75 CNS it was -87.5% (active); with SNB-19 CNS it was -68.8% (active); in the assay with U251 CNS, -61% (active); in the assay with PC-3 prostate, -6.62% (active). Further, the growth in the assay with SK-MEL-5 melanoma was -98% (active); in the assay on UACC-62 melanoma, -68% (active); in the assay with SK-MEL-28 melanoma, -9.02% (active).
`O=S(=O)(c1ccc(O)cc1)c1ccccc1O`: the growth in the assay with HCT-15 colon is 108% (inactive); in the assay on HT29 colon, 112% (inactive); in the assay with SNB-75 CNS it was 96.7% (inactive); with SNB-19 CNS it was 104% (inactive); in the assay on U251 CNS it was 107% (inactive); with PC-3 prostate, 89% (inactive). Moreover, the growth in the assay with SK-MEL-5 melanoma was 102% (inactive); in the assay with UACC-62 melanoma, 98.2% (inactive); in the assay on SK-MEL-28 melanoma, 105% (inactive).
In the case of `C=CC[PH+](c1ccccc1)c1ccccc1.C=CC[PH+](c1ccccc1)c1ccccc1.[Pt+2].[S-]c1ncccn1.[S-]c1ncccn1`, the growth was -29.3% (active) in the assay on HCT-15 colon; 0.0923% (active) in the assay with HT29 colon; 58.3% (inactive) with SNB-75 CNS; 74.9% (inactive) in the assay on SNB-19 CNS; 59.1% (inactive) in the assay with U251 CNS; 38.8% (inactive) in the assay with PC-3 prostate. The growth is 66.6% (inactive) in the assay with SK-MEL-5 melanoma, 27.7% (inactive) in the assay with UACC-62 melanoma and -30.9% (active) with SK-MEL-28 melanoma.
Regarding `C[C@]12C[C@H](c3ccoc3)OC(=O)[C@H]1CC[C@@]1(C)[C@@H]2[C@H]2C=C[C@]1(O)C(=O)O2`, the growth in the assay on HCT-15 colon is 101% (inactive); with HT29 colon, 82.3% (inactive); in the assay on SNB-75 CNS, 78.3% (inactive); with SNB-19 CNS, 102% (inactive); with U251 CNS it was 97.8% (inactive); in the assay with PC-3 prostate, 74.8% (inactive). Moreover, the growth was 106% (inactive) in the assay on SK-MEL-5 melanoma, 92.5% (inactive) in the assay on UACC-62 melanoma and 109% (inactive) with SK-MEL-28 melanoma.
For `CCC(=O)C(CC(C)N1CCCCCC1)(c1ccccc1)c1ccccc1` (stereo not drawn), the growth with HCT-15 colon is 87.2% (inactive); with HT29 colon it was 67.1% (inactive); with SNB-75 CNS, 115% (inactive); in the assay with SNB-19 CNS it was 95.2% (inactive); in the assay on U251 CNS it was 100% (inactive); in the assay with PC-3 prostate, 89.2% (inactive). The growth was 98.2% (inactive) with SK-MEL-5 melanoma, 94.4% (inactive) with UACC-62 melanoma and 94.7% (inactive) with SK-MEL-28 melanoma.
As for `NC(N)=NC(N)=Nc1ccc(Cl)cc1`, the growth is 108% (inactive) in the assay on HCT-15 colon; 97.8% (inactive) in the assay on HT29 colon; 77.1% (inactive) with SNB-75 CNS; 105% (inactive) in the assay with SNB-19 CNS; 113% (inactive) in the assay with U251 CNS; 89.5% (inactive) in the assay with PC-3 prostate. Further, the growth with SK-MEL-5 melanoma is 108% (inactive); in the assay on UACC-62 melanoma, 111% (inactive); in the assay with SK-MEL-28 melanoma it was 98.9% (inactive).
As for `C/C(=N/OC(=O)N(C)C)c1ccc(Cl)c(Cl)c1`, the growth in the assay on HCT-15 colon was 107% (inactive); with HT29 colon, 95.2% (inactive); with SNB-75 CNS, 116% (inactive); in the assay on SNB-19 CNS it was 99.4% (inactive); in the assay with U251 CNS, 105% (inactive); in the assay on PC-3 prostate, 93.7% (inactive). Further, the values for the growth with SK-MEL-5 melanoma, in the assay with UACC-62 melanoma and with SK-MEL-28 melanoma were 99.3% (inactive), 97.8% (inactive) and 105% (inactive), respectively.
As for `O=C1NC(=O)C(=C/C=C/c2ccccc2)C(=O)N1`, the growth in the assay with HCT-15 colon was 8.86% (active); in the assay with HT29 colon, -71.6% (active); with SNB-75 CNS it was 24.3% (inactive); in the assay with SNB-19 CNS, 53.8% (inactive); in the assay on U251 CNS, 7.65% (active); in the assay on PC-3 prostate it was 27.7% (inactive). Besides, the growth in the assay with SK-MEL-5 melanoma was 80.9% (inactive); with UACC-62 melanoma it was -11.9% (active); in the assay on SK-MEL-28 melanoma, -34.7% (active).
Consider `O=C(O)C(Br)CBr` (stereo not drawn), for which the growth in the assay with HCT-15 colon is 90.8% (inactive); in the assay on HT29 colon it was 97.6% (inactive); with SNB-75 CNS, 89.5% (inactive); with SNB-19 CNS it was 107% (inactive); in the assay with U251 CNS, 97% (inactive); with PC-3 prostate, 94.3% (inactive). Also, the growth in the assay with SK-MEL-5 melanoma is 98.8% (inactive); with LOX IMVI melanoma, 94.3% (inactive); in the assay with SK-MEL-28 melanoma, 110% (inactive).
Consider `COC(=O)C1=CO[C@@H](C)[C@@H]2CN3CCc4c([nH]c5cc(OC)ccc45)[C@@H]3C[C@H]12`, for which the growth in the assay with HCT-15 colon was 97.6% (inactive); with HT29 colon, 103% (inactive); in the assay with SNB-75 CNS it was 76.9% (inactive); with SNB-19 CNS, 95.2% (inactive); with U251 CNS, 103% (inactive); in the assay with PC-3 prostate, 93.9% (inactive). In addition, the growth in the assay with SK-MEL-5 melanoma was 98.2% (inactive); in the assay on UACC-62 melanoma, 78.3% (inactive); in the assay on SK-MEL-28 melanoma, 114% (inactive).
For the molecule `O=C(Cc1ccccc1)c1ccccc1`, the growth in the assay with HCT-15 colon was 102% (inactive); with HT29 colon it was 106% (inactive); in the assay on SNB-75 CNS, 86.8% (inactive); with SNB-19 CNS it was 109% (inactive); with U251 CNS it was 94.5% (inactive); with PC-3 prostate, 98.2% (inactive). For the same molecule, the growth with SK-MEL-5 melanoma was 99.6% (inactive); in the assay on UACC-62 melanoma, 111% (inactive); in the assay on LOX IMVI melanoma, 106% (inactive); with SK-MEL-28 melanoma it was 113% (inactive).
